HepG2 tox = qHTS for Inhibitors of TGF-b: Cytotox Counterscreen. HepG2 CAGA-GFP viability, ATP luminescence, 18 h. Potency, µM (top dose mostly 46.1 µM), most hits filed as cytotoxic. 410,000 tested, 0.76% active
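HepG2 CAGA-GFP cells (1000/well, DMEM with 1% FBS) received compound, then TGF-beta at 500 pg/mL final, and were incubated 18 hours at 37 degrees C. Viability was read by CellTiter-Glo luminescence. Media-only wells were set as complete cell-killing and DMSO as no toxicity.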
mIDH1 inhibitor = qHTS for Inhibitors of mutant isocitrate dehydrogenase 1 (IDH1): qHTS. Potency, µM (titrated, usually from 76.6 µM), usual class: inhibitors. Isocitrate dehydrogenase [NADP] cytoplasmic (Homo sapiens), O75874. 390,000 tested, 0.093% active. IDH1-R132H enzyme, NADPH consumption, diaphorase/resazurin fluorescence; further: nearly all actives have a fitted effect of over 65% in size
Target sequence (O75874 whole entry R132H, stated change not applied): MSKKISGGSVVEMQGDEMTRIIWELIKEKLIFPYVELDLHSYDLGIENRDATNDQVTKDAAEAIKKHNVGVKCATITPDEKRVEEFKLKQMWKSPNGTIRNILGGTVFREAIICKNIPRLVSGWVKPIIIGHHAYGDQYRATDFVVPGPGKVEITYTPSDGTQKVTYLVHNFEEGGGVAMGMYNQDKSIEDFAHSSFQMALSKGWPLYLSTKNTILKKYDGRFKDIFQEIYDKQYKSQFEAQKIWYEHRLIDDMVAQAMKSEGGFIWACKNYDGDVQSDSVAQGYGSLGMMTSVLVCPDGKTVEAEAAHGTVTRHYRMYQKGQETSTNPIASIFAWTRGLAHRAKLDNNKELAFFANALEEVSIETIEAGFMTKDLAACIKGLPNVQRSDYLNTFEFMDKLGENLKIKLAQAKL
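IDH1-R132H (0.5 ug/mL) preincubated 30 min with compound, then NADPH (0.016 mM) and alpha-KG (2 mM) added; 80 min at RT, pH 7.5. Remaining NADPH coupled via diaphorase/resazurin to fluorescence (540/590 nm); concentration-response curves normalized to no-enzyme control.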
ATXN viability = Viability Counterscreen for Primary qHTS for Inhibitors of ATXN expression; S2 cells (HEK-293 line with an ATXN2-luciferase reporter) viability, CellTiter-Fluor protease fluorescence, 24 h; 400,000 tested, 0.49% active; AID 651635, 2014; Potency, µM (top dose mostly 56.7 µM), hits mostly cytotoxic; further: nearly all actives have a fitted effect of over 40% in size
ATXN2 expr inh = Primary qHTS for Inhibitors of ATXN expression; Potency, µM (top dose mostly 57 µM), most hits filed as inhibitors; 360,000 tested, 0.72% active; HEK-293 ATXN2-luciferase reporter, luminescence, 24 h; further: nearly all actives have a fitted effect of over 55% in size
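qHTS (up to 57 uM final) was run with 24 h compound exposure of reporter cells at 37 °C. Each well was multiplexed: SteadyGlo luminescence measured ATXN2-luciferase expression after a fluorogenic Gly-Phe-AFC viability readout (25 uM final).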
LDHA inh = qHTS assay for inhibitors of human lactate dehydrogenase | L-lactate dehydrogenase A chain (Homo sapiens), P00338 | purified LDHA, NADH/diaphorase-resazurin fluorescence; stronger effect = lower value | activity change, % (values are at about 110 or 230 µM) | 480,000 tested, 0.15% active | AID 1347041, 2019; in the data active means activity change below about -30%; inconclusive means mostly about -25% to -30%
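Human LDH5 (2 nM) was incubated with 0.06 mM NADH and 0.2 mM pyruvate for 5 min at room temperature in Tris pH 7.4. Remaining NADH was coupled through diaphorase/resazurin, and resorufin fluorescence was read at 0 and 20 min.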
TGFb SMAD3 inh = qHTS for Inhibitors of TGF-b. HepG2 CAGA-GFP TGF-b/SMAD3 reporter, GFP fluorescence, 18 h; TGF-beta stimulated, 500 pg/mL final. Potency, µM (titrated, usually from 46.1 µM), actives largely listed as inhibitors. 410,000 tested, 1.2% active; further: nearly all actives have a fitted effect of over 65% in size
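HEPG2 CAGA-GFP cells (1000/well, DMEM with 1% FBS) were pre-incubated 2 h at 37 degrees C, given compound by pin tool, then stimulated with TGF-beta at 500 pg/mL final for 18 h before per-cell GFP fluorescence imaging.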
Numbers stand for hits; [ ] = dose if it differs, or a comment. Sampled rows, rich in hits. Any-hit rate of the full collection: about 2.2%. Unless noted, the call rests on the fitted dose curve; in most records, active means well fitted curve in the direction sought with a large enough effect; inconclusive means small, poorly fitted or top-dose-only effect, or another doubt; inactive means no such curve, though single readings can be large; an effect the other way counts as inactive or inconclusive.

How did O=C(CCl)Nc1ccc(-c2ccccc2)cc1 do in these assays?
HepG2 tox: 11.2µM; mIDH1 inhibitor: inactive; ATXN viability: 10µM; LDHA inh: inactive; TGFb SMAD3 inh: inconclusive

How did CCCCN(C)CCNC(=O)c1cc(-c2ccc(Cl)s2)nc2ccccc12 do in these assays?
HepG2 tox: inactive; mIDH1 inhibitor: inactive; ATXN viability: inactive; ATXN2 expr inh: inactive; LDHA inh: inactive; TGFb SMAD3 inh: inactive

How did O=C(CCN1CCc2ccccc2CC1)c1ccc2c(c1)OCCO2 do in these assays?
HepG2 tox: 1.41µM; mIDH1 inhibitor: inactive; ATXN viability: inconclusive; ATXN2 expr inh: inconclusive; LDHA inh: inactive; TGFb SMAD3 inh: inconclusive

What do the screens show for `COc1cc(-c2nn3c(Cc4ccccc4)nnc3s2)cc(OC)c1OC`?
HepG2 tox: inactive; mIDH1 inhibitor: inactive; ATXN viability: inactive; ATXN2 expr inh: inactive; LDHA inh: inactive; TGFb SMAD3 inh: inactive

What do the screens show for `COc1ccc(Nc2cc(C)nc(NCc3ccccc3)n2)cc1`?
HepG2 tox: inactive; mIDH1 inhibitor: inactive; ATXN viability: inactive; ATXN2 expr inh: inactive; LDHA inh: inactive; TGFb SMAD3 inh: 13µM

Results for CCCS(=O)(=O)N1CCCC(C(=O)NCCCOC)C1 (configuration not stated) ?
HepG2 tox: inactive; mIDH1 inhibitor: inactive; ATXN viability: inactive; ATXN2 expr inh: inactive; LDHA inh: inactive; TGFb SMAD3 inh: inactive

What do the screens show for `Cc1ccccc1NS(=O)(=O)c1cc(C(=O)NCCC2=CCCCC2)ccc1C`?
HepG2 tox: inactive; mIDH1 inhibitor: inactive; ATXN viability: inconclusive; ATXN2 expr inh: inconclusive; LDHA inh: inactive; TGFb SMAD3 inh: inconclusive

How did O=C(Nc1cccc(Cl)c1N1CCCC1)c1ccc([N+](=O)[O-])o1 do in these assays?
HepG2 tox: inactive; mIDH1 inhibitor: inactive; ATXN viability: inactive; ATXN2 expr inh: inactive; LDHA inh: inactive; TGFb SMAD3 inh: inactive

What do the screens show for `CCC1=NN(C(=O)c2cccc(Br)c2)C(O)(c2ccc(Br)cc2)C1` (configuration not stated)?
HepG2 tox: inactive; mIDH1 inhibitor: inactive; ATXN viability: inconclusive; ATXN2 expr inh: inconclusive; LDHA inh: inactive; TGFb SMAD3 inh: 8.9µM

Results for CCc1ccc(/C=C2\SC(=S)N(CCCC(=O)NCCCN3CCOCC3)C2=O)cc1 ?
HepG2 tox: inactive; mIDH1 inhibitor: inactive; ATXN viability: 10µM; LDHA inh: inactive; TGFb SMAD3 inh: inactive

Results for Cc1cccc(N2CCN(C(=O)c3cnn(-c4cccc(Cl)c4C)c3C3CCNCC3)CC2)c1C ?
HepG2 tox: inactive; mIDH1 inhibitor: inactive; LDHA inh: inactive; TGFb SMAD3 inh: 18µM

How did COc1ccc(S(=O)(=O)N2CCCOC2CNC(=O)C(=O)NCCCN2CCOCC2)cc1C (configuration not stated) do in these assays?
HepG2 tox: 1.4µM; mIDH1 inhibitor: inactive; ATXN viability: inactive; ATXN2 expr inh: inactive; LDHA inh: inactive; TGFb SMAD3 inh: inactive

Results for CCCCN1CC(c2nc3ccccc3n2CCCCOc2cccc(C)c2C)CC1=O (configuration not stated) ?
HepG2 tox: 11µM; mIDH1 inhibitor: inactive; ATXN viability: inconclusive; ATXN2 expr inh: inconclusive; LDHA inh: inactive; TGFb SMAD3 inh: inconclusive

What do the screens show for `CCN1C(=O)CC(c2ccccc2)N(C2CCCC2)c2nc(Nc3ccc(C(=O)NC4CCN(C)CC4)cc3OC)ncc21` (configuration not stated)?
HepG2 tox: 13µM; mIDH1 inhibitor: inconclusive; ATXN2 expr inh: inconclusive; LDHA inh: inactive; TGFb SMAD3 inh: inconclusive

Results for N#Cc1ccsc1NC(=O)c1ccc(Cl)c([N+](=O)[O-])c1 ?
HepG2 tox: inactive; mIDH1 inhibitor: inactive; ATXN viability: inactive; LDHA inh: inactive; TGFb SMAD3 inh: 7.1µM

What do the screens show for `C=C(C)COc1ccc(-c2[nH]ncc2Oc2ccccc2OC)c(O)c1`?
HepG2 tox: inactive; mIDH1 inhibitor: inactive; ATXN viability: inconclusive; ATXN2 expr inh: inactive; LDHA inh: inactive; TGFb SMAD3 inh: inconclusive

What do the screens show for `O=C(O)CSCC(=O)Nc1ccc(Cl)cc1C(F)(F)F`?
HepG2 tox: inactive; mIDH1 inhibitor: inactive; ATXN viability: inactive; ATXN2 expr inh: inactive; LDHA inh: inactive; TGFb SMAD3 inh: inactive

What do the screens show for `Cc1ccc2cc(/C=C/C(=O)c3ccco3)c(Cl)nc2c1`?
HepG2 tox: inactive; mIDH1 inhibitor: inactive; ATXN viability: inactive; ATXN2 expr inh: inactive; LDHA inh: inactive; TGFb SMAD3 inh: inconclusive

Results for O=C(O)C(c1c[nH]c2cc(F)ccc12)N1CCN(C(c2ccccc2)c2ccccc2)CC1 (configuration not stated) ?
LDHA inh: inactive

How did COc1ccc(C=NNc2ccc(S(=O)(=O)Nc3ccccc3C(=O)O)cc2[N+](=O)[O-])c(OC)c1 do in these assays?
HepG2 tox: inactive; mIDH1 inhibitor: inconclusive; ATXN viability: inconclusive; LDHA inh: -70.6; TGFb SMAD3 inh: inconclusive

Results for CN(C)c1ccc(/C=C/c2ccccn2)cc1 ?
HepG2 tox: inactive; LDHA inh: inactive; TGFb SMAD3 inh: inactive

How did O=C(/C=C/c1cccc(Cl)c1)c1ccc([N+](=O)[O-])o1 do in these assays?
HepG2 tox: 13µM; mIDH1 inhibitor: inconclusive; ATXN viability: 8.9µM; ATXN2 expr inh: 4.5µM; LDHA inh: inactive; TGFb SMAD3 inh: 3.5µM

Results for COc1ccc(C(=O)Nc2ccc3c(c2)C(=O)c2ccccc2C3=O)cc1OC ?
HepG2 tox: inactive; mIDH1 inhibitor: inactive; ATXN viability: inactive; ATXN2 expr inh: inactive; LDHA inh: inactive; TGFb SMAD3 inh: inactive

Results for O=C1ON=C(c2ccccc2)/C1=C/c1ccco1 ?
HepG2 tox: inactive; mIDH1 inhibitor: inactive; ATXN viability: inactive; ATXN2 expr inh: inactive[11.3 µM]; LDHA inh: inactive; TGFb SMAD3 inh: inactive

How did COc1ccc(S(=O)(=O)NCCc2sc(-c3cccnc3)nc2C)cc1 do in these assays?
HepG2 tox: inactive; mIDH1 inhibitor: inactive; ATXN viability: inactive; ATXN2 expr inh: inactive; LDHA inh: inactive; TGFb SMAD3 inh: inactive

How did CCCCNc1c(-c2ccc(SC(C)CC)c(OC)c2)nc2ccc(C)cn12 (configuration not stated) do in these assays?
HepG2 tox: 20µM; mIDH1 inhibitor: inactive; ATXN viability: inconclusive; ATXN2 expr inh: inconclusive; LDHA inh: inactive; TGFb SMAD3 inh: inconclusive

Results for O=C(NCCCc1nc2ccccc2n1Cc1ccc(F)cc1)C1CCCCC1 ?
HepG2 tox: inactive; mIDH1 inhibitor: inactive; ATXN viability: inconclusive; ATXN2 expr inh: inactive; LDHA inh: inactive; TGFb SMAD3 inh: 13µM

What do the screens show for `C(=C\c1ccccc1)/CN1CCN(C(c2cccc3ccccc23)c2nnnn2Cc2ccccc2)CC1` (configuration not stated)?
HepG2 tox: inactive; ATXN viability: inactive; ATXN2 expr inh: inactive; LDHA inh: inactive; TGFb SMAD3 inh: inconclusive

What do the screens show for `Cc1cccc(C)c1OCc1nnc(SCC(=O)NCc2ccccc2)o1`?
HepG2 tox: inactive; mIDH1 inhibitor: inactive; ATXN viability: inactive; ATXN2 expr inh: inactive; LDHA inh: inactive; TGFb SMAD3 inh: inactive
